Data published in PubChem BioAssay (NCATS).
Inconclusive results are not listed. Calls of active or inactive are those of the source. Unless noted, calls follow the shape of the full dose curve.

Key:
[1] = target: Bile acid receptor (Homo sapiens) (UniProt Q96RI1); test: qHTS assay for small molecule agonists of farnesoid X receptor signaling (AID 588527); conditions: HEK293T FXR-UAS-bla, beta-lactamase ratio, 16 h; activation: stronger effect = higher value;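 also: series mostly up to about 77 µM; 0% = vehicle basal and 100% = reference agonist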
In short: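 FXR-UAS-bla HEK293T, 10% dialyzed FBS; cpds up to 92 uM titration, 16 h 37 C; CCF4 dye 2 h RT; fluorescence. Normalized to chenodeoxycholic acid 100 uM (100%) and DMSO (0%); Hill fit gives EC50, efficacy.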

[2] = target: Peroxisome proliferator-activated receptor delta (Homo sapiens) (UniProt Q03181); test: qHTS assay for small molecule agonists of peroxisome proliferator-activated receptor delta signaling (AID 588534);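 also: 0% = DMSO basal wells and 100% = positive control agonist at 10 µM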
In short: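 Agonist-mode qHTS; reporter cells, 5 hrs 37 C pre-incubation; compound titration, 18 hrs 37 C; CCF4 dye, 2 hrs RT; fluorescence read. EC50/efficacy via Hill fit.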

[3] = qHTS assay for small molecule antagonists of peroxisome proliferator-activated receptor delta signaling (AID 588535; active = well fitted inhibition curve with a large enough effect in the signal ratio, with a control signal flat, not every such curve was filed as active; the % refers to the signal ratio;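 as to max response: cells co-treated with a PPAR-delta agonist as stimulator during compound exposure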); conditions: HEK293T PPARd-UAS-bla, beta-lactamase FRET ratio, 18 h; 460 nm channel
In short: (§1)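 Fluorescence from CCF4-loaded GeneBLAzer PPAR-delta-UAS-bla HEK293T cells (2 hrs RT loading) quantified reporter inhibition after an 18 hr, 37 C compound exposure across a titration.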

[4] = target: Peroxisome proliferator-activated receptor delta (Homo sapiens) (UniProt Q03181); test: as above
In short: as §1

[5] = target: Vitamin D3 receptor (Homo sapiens) (UniProt P11473); test: qHTS assay for small molecule antagonists of vitamin D receptor signaling (AID 588541);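 also: receptor activated by calcitriol during compound treatment; series mostly up to about 77 µM; % is scaled to controls: 0 for no effect and ±100 for the full control effect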
In short: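 VDR-UAS-bla HEK293T cells in 2% charcoal-stripped FBS were stimulated with 1-alpha,25-dihydroxyvitamin D3 (3 nM final) plus compound for 16 h at 37 C. The beta-lactamase CCF4 readout was normalized to 50 nM agonist and DMSO, and Hill fits gave IC50.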

[6] = target: Vitamin D3 receptor (Homo sapiens) (UniProt P11473); test: qHTS assay for small molecule agonists of vitamin D receptor signaling (AID 588543);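 also: 0% = DMSO basal and 100% = reference agonist control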
In short: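 Reporter cells (HEK293T, VDR-UAS-bla) were seeded in medium with 2% charcoal-stripped serum and incubated 5 h, then compounds in concentration series were added for 16 h at 37 °C. Stimulation was scaled between DMSO basal and 50 nM 1α,25-dihydroxyvitamin D3.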

[7] = target: Thyroid hormone receptor beta (Homo sapiens) (UniProt P10828); test: qHTS assay for small molecule agonists of thyroid hormone receptor beta signaling (AID 588545)
In short: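 HEK 293 TR-UAS-bla; agonist mode; 18 hrs, 37 C; CCF4, ex 405/em 460 and 530 nm; norm. T3 10 nM = 100%, DMSO = 0%; Hill fit → EC50, efficacy.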

[8] = qHTS assay for small molecule antagonists of retinoid X receptor alpha signaling (AID 588546; active = well fitted inhibition curve with a large enough effect in the signal ratio, with a control signal flat, not every such curve was filed as active; the % refers to the signal ratio;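 also: cells stimulated with 9-cis-retinoic acid as agonist; % is scaled to controls: 0 for no effect and ±100 for the full control effect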); conditions: HEK293T RXRa-UAS-bla, beta-lactamase ratio, antagonist mode; measured here: W530 green channel, cytotoxicity proxy
In short: (§2)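 Beta-lactamase reporter inhibition, read as CCF4 fluorescence ratio (ex 405, em 460/530 nm) after 2 h at RT. HEK293T UAS-bla cells, 2500/well, were stimulated with 9-cis-RA at 500 or 100 nM final alongside test compound for 18 h at 37 C.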

[9] = target: Retinoic acid receptor RXR-alpha (Homo sapiens) (UniProt P19793); test: as above; conditions: HEK293T RXRa-UAS-bla, beta-lactamase ratio, antagonist mode
In short: as §2

[10] = qHTS assay for environmental chemicals that activate the Aryl hydrocarbon Receptor (AhR) signaling pathway (AID 651777; active = well fitted curve in the direction sought with a large enough effect; an effect the other way counts as inactive or inconclusive; also: nearly all actives have a fitted effect of over 15% in size; also: potency is read from the fitted curve at half-maximal effect; as to activation: % of control where 0% means no effect); conditions: 1A2-DRE human hepatoma cells, luciferase, 24 h; activation: stronger effect = higher value
In short: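 Human hepatoma 1A2-DRE cells, stably carrying a dioxin response element and CYP1A2 promoter driving luciferase, were exposed to compounds for 24 hr at 37 C and 5% CO2. Luciferase signal was then read after 30 min One-Glo at room temperature.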

[11] = target: Peroxisome proliferator-activated receptor alpha (Homo sapiens) (UniProt Q07869); test: qHTS assay for small molecule agonists of the peroxisome proliferator-activated receptor alpha (PPARalpha) signaling pathway (AID 651778; active = well fitted curve in the direction sought with a large enough effect; an effect the other way counts as inactive or inconclusive; also: % of control where 0% means no effect); conditions: PathHunter PPARalpha complementation, chemiluminescence, 6 h; max response: stronger effect = higher value
In short: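 Enzyme-fragment complementation assay in which ligand-bound PPARalpha translocates and forms an active enzyme that generates chemiluminescence. Cells were plated overnight, exposed to compound for 6 hr at 37 C, and then given detection reagent for 60 min at room temperature.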

[12] = qHTS assay for small molecule agonists of the antioxidant response element (ARE) signaling pathway measured by Nrf2-dependant transcriptional activity (AID 720636; active = well fitted curve in the direction sought with a large enough effect in the repeat runs; an effect the other way counts as inactive or inconclusive; also: % of control where 0% means no effect)
In short: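 ARE-luc HepG2 cells carrying an Nrf2-responsive luciferase reporter were plated in medium with 1% dialyzed FBS, left 6 hr at 37 C to attach, then exposed to compound for 16 hr. Luciferase luminescence was read after ONE-Glo addition.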

[13] = qHTS assay for small molecule agonists of the antioxidant response element (ARE) signaling pathway measured by Nrf2-dependant transcriptional activity - cell viability counter screen (AID 720653; active = well fitted curve in the direction sought with a large enough effect in the repeat runs; an effect the other way counts as inactive or inconclusive; also: % is scaled to controls: 0 for no effect and ±100 for the full control effect); conditions: ARE-bla HepG2 viability, CellTiter-Glo ATP luminescence, 16 h; max response: stronger effect = lower value
In short: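 ARE-bla HepG2 cells treated with compounds for 16 h at 37C; this counter screen measures viability as intracellular ATP by CellTiter-Glo luminescence after 30 min at room temperature.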

[14] = target: Nuclear receptor subfamily 1 group I member 2 (Rattus norvegicus) (UniProt Q9R1A7); test: qHTS assay for small molecule activators of the rat pregnane X receptor (rPXR) signaling pathway (AID 651751; call rule not given here; also: 0% is about no effect); conditions: rPXR reporter cells, luciferase (One-Glo), 24 h
[15] = target: Peroxisome proliferator-activated receptor gamma (Homo sapiens) (UniProt P37231); test: qHTS assay for small molecule agonists of peroxisome proliferator-activated receptor gamma signaling (AID 588536; active = well fitted curve in the direction sought with a large enough effect in the signal ratio, with a control signal flat, not every such curve was filed as active; the % refers to the signal ratio;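 also: 0% = DMSO basal wells and 100% = rosiglitazone at 2 µM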)
In short: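 Compound treatment: 16 h, 37 C, HEK293 GeneBLAzer cells. Detection: CCF4, 2 h RT. Values: Hill-fit EC50, efficacy as % of 2 uM rosiglitazone.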

[16] = qHTS assay for small molecule activators of the p53 signaling pathway (AID 651743; active = well fitted activation curve with a large enough effect in the signal ratio, not every such curve was filed as active; the % refers to the signal ratio; also: potency is read from the fitted curve at half-maximal effect; as to activation: series mostly up to about 92 µM; % of control where 0% means no effect); conditions: HCT-116 p53RE-bla, beta-lactamase FRET ratio, 16 h; activation: stronger effect = higher value
In short: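 Following 16 hours of compound exposure at 37 C, HCT-116 cells bearing the p53RE-bla reporter were loaded with LiveBLAzer B/G FRET substrate for 2 hours at room temperature and fluorescence intensity was recorded.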

[17] = qHTS assay for cell viability of HEK293 cells (AID 743288; active = well fitted curve in the direction sought with a large enough effect; an effect the other way counts as inactive or inconclusive; also: % is scaled to controls: 0 for no effect and ±100 for the full control effect; nearly all actives have a fitted effect of over 50% in size); conditions: ATP luminescence (CellTiter-Glo), 18 h; max response: stronger effect = lower value
In short: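 Viable-cell counts were inferred from luciferase-based ATP content in HEK293 cells seeded at 2,000/well, pre-incubated ≥5 h, then dosed with DMSO-solubilised compounds for 18 h at 37 C.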

[18] = target: Cytochrome P450 3A4 (Homo sapiens) (UniProt P08684); test: qHTS Assay for Activators of Cytochrome P450 3A4 (AID 885; active = well fitted curve in the direction sought with a large enough effect; an effect the other way counts as inactive or inconclusive; also: nearly all actives have a fitted effect of over 65% in size)
In short: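 CYP3A4 activity: Luciferin-PPXE O-dealkylation, 25uM substrate, 200mM KPO4, RT throughout. Read-out is luciferase luminescence; higher values reflect activation.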

[19] = target: Cytochrome P450 3A4 (Homo sapiens) (UniProt P08684); test: qHTS Assay for Inhibitors and Substrates of Cytochrome P450 3A4 (AID 884; active = well fitted curve in the direction sought with a large enough effect; an effect the other way counts as inactive or inconclusive; also: potency is read from the fitted curve at half-maximal effect; nearly all actives have a fitted effect of over 50% in size)
In short: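 Luminescent readout of luciferin produced by CYP3A4 (20 nM) dealkylation of Luciferin-PPXE, 25 uM (its KM). NADPH-driven reaction ran 60 min at RT after 10 min compound preincubation; data scaled to 57 uM ketoconazole as 100% inhibition.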

[20] = target: Nuclear receptor ROR-gamma (Homo sapiens) (UniProt P51449); test: qHTS assay for small molecule antagonists of the retinoid-related orphan receptor gamma (ROR-gamma) signaling pathway (AID 651802; active = well fitted curve in the direction sought with a large enough effect; an effect the other way counts as inactive or inconclusive; also: potency is read from the fitted curve at half-maximal effect; nearly all actives have a fitted effect of over 60% in size)
In short: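 Steps: cells dispensed; compound or DMSO transferred by pin tool; doxycycline added to induce the ROR response element-driven luciferase; plates held 16hr at 37C; ONE-Glo added and luminescence measured.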

[21] = target: Peroxisome proliferator-activated receptor gamma (Homo sapiens) (UniProt P37231); test: qHTS assay for small molecule antagonists of peroxisome proliferator-activated receptor gamma signaling (AID 588537; active = well fitted inhibition curve with a large enough effect in the signal ratio, with a control signal flat, not every such curve was filed as active; the % refers to the signal ratio;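 also: reporter cells co-stimulated with 50 nM rosiglitazone agonist during compound treatment; % of control where 0% means no effect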)
In short: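 Fluorescence at 460 and 530 nm (405 nm excitation) reported beta-lactamase cleavage of CCF4 after 2 h room-temperature loading. HEK293 reporter cells in 1% charcoal/dextran-treated FBS had received compound and rosiglitazone for 16 h.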

[22] = qHTS assay for cell viability of the p53RE-bla HCT-116 cell line (AID 743292; active = well fitted curve in the direction sought with a large enough effect; an effect the other way counts as inactive or inconclusive; also: % is scaled to controls: 0 for no effect and ±100 for the full control effect; nearly all actives have a fitted effect of over 55% in size)
In short: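 CellSensor p53RE-bla HCT-116 cells, 4,000/well, preincubated 5 h at 37 C, then exposed to compounds in DMSO for 16 h at 37 C. Viability read as CellTiter-Glo luminescence (intracellular ATP) after 30 min at room temperature.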

[23] = qHTS assay for small molecule agonists of the antioxidant response element (ARE) signaling pathway (AID 651741; active = well fitted activation curve with a large enough effect in the signal ratio; the % refers to the signal ratio; also: potency is read from the fitted curve at half-maximal effect)
In short: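 Stably integrated ARE-beta-lactamase reporter HepG2 cells; 16 h compound incubation, 37 C; LiveBLAzer FRET substrate 2 h at room temperature; fluorescence intensity.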

Peroxisome proliferator-activated receptor delta (Homo sapiens), sequence (Q03181 whole entry, looked up): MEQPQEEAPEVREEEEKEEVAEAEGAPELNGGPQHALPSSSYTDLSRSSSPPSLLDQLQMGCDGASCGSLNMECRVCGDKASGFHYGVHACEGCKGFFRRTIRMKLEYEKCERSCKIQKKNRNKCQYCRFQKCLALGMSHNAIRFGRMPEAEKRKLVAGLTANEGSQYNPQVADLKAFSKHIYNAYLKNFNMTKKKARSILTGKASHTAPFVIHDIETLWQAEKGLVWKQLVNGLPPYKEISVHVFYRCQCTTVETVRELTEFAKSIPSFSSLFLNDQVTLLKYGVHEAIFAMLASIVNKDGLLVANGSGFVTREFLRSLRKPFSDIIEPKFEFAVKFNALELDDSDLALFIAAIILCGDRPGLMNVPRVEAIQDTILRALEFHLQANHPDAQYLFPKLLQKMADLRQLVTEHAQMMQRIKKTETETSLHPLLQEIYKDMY
Bile acid receptor (Homo sapiens), sequence (Q96RI1 whole entry, looked up): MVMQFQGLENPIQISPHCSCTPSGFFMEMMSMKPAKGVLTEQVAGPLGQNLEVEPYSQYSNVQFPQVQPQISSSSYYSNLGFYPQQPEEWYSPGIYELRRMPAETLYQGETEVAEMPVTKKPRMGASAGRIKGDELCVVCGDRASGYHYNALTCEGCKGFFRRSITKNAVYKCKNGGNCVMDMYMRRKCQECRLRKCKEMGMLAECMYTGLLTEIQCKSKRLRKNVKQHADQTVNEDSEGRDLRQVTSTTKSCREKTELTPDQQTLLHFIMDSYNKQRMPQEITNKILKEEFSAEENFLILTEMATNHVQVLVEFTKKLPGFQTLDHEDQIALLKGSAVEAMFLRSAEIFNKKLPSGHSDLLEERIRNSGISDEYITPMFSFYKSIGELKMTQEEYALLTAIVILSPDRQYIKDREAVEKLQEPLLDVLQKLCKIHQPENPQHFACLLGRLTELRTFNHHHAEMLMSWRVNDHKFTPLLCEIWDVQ
Vitamin D3 receptor (Homo sapiens), sequence (P11473 whole entry, looked up): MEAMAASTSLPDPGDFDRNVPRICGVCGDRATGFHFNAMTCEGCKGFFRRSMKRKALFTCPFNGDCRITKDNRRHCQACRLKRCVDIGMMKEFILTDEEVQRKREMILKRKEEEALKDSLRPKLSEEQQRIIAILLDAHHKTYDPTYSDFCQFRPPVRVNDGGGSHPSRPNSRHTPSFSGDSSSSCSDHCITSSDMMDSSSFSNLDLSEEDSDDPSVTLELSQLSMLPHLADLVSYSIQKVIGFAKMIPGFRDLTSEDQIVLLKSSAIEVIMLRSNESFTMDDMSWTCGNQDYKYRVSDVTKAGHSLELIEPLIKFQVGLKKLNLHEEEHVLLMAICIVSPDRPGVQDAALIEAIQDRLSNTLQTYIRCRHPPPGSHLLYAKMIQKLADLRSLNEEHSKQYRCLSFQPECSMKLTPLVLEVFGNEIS
Peroxisome proliferator-activated receptor alpha (Homo sapiens), sequence (Q07869 whole entry, looked up, the tested form may be a part): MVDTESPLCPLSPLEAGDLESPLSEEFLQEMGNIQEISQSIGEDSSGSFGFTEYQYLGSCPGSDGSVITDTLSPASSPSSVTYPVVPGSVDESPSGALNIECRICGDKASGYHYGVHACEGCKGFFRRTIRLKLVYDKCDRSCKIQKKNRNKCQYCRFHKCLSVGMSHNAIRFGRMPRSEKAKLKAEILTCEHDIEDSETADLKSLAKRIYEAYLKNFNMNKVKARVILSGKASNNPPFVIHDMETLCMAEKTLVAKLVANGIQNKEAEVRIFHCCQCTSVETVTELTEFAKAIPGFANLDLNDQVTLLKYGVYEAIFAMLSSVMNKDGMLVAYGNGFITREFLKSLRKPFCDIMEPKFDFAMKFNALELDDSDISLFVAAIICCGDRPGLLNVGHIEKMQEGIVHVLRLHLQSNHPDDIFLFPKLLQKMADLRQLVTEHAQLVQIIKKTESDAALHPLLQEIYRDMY
Cytochrome P450 3A4 (Homo sapiens), sequence (P08684 whole entry, looked up): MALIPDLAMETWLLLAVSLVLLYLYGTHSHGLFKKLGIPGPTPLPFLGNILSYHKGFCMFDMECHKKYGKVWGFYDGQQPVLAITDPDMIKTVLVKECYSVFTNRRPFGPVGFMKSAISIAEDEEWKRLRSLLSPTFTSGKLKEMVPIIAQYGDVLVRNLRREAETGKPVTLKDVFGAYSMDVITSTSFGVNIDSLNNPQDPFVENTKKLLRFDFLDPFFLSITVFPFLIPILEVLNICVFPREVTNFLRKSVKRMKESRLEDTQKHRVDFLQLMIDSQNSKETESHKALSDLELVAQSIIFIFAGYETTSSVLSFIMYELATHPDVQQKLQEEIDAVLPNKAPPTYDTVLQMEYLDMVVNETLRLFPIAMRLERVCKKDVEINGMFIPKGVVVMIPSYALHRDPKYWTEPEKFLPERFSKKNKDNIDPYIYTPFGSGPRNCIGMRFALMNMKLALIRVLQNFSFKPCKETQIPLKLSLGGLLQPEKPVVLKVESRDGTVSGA
Thyroid hormone receptor beta (Homo sapiens), sequence (P10828 whole entry, looked up): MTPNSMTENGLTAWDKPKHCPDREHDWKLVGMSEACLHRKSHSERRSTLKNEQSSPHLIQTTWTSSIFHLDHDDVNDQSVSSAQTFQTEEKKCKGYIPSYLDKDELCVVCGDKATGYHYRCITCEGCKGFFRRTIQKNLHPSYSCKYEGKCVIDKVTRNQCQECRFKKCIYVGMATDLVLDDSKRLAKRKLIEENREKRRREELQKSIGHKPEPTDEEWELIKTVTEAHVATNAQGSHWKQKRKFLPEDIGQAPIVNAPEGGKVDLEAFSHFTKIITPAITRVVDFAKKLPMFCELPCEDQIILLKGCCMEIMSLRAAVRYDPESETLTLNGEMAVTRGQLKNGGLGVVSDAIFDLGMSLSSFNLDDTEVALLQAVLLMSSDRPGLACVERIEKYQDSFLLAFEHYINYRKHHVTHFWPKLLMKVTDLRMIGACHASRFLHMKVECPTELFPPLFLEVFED
Peroxisome proliferator-activated receptor gamma (Homo sapiens), sequence (P37231 whole entry, looked up): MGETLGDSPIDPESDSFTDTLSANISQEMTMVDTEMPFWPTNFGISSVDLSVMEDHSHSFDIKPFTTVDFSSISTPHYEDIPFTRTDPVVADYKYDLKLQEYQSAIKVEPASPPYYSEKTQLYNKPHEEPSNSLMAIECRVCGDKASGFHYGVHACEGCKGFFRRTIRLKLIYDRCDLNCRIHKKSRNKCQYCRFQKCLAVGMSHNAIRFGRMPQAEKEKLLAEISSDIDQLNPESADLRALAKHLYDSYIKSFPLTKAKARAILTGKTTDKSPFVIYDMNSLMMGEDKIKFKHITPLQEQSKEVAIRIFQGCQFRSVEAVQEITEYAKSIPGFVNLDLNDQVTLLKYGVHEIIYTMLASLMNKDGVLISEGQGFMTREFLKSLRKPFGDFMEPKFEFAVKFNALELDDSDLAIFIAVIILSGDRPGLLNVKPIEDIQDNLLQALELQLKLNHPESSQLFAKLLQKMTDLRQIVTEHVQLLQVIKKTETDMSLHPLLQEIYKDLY
Retinoic acid receptor RXR-alpha (Homo sapiens), sequence (P19793 whole entry, looked up): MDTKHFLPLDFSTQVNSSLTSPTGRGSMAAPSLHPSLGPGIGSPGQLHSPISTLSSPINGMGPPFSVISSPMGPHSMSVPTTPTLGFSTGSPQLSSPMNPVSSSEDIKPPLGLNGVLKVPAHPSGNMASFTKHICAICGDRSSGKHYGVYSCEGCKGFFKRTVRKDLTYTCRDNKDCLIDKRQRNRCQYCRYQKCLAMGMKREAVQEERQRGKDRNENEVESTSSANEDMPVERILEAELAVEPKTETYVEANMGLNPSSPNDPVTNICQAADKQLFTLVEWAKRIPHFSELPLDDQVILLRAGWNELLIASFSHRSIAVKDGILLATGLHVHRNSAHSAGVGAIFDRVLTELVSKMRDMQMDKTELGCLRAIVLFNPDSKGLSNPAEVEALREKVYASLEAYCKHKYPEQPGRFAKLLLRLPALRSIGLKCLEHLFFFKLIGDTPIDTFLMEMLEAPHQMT
Nuclear receptor ROR-gamma (Homo sapiens), sequence (P51449 whole entry, looked up): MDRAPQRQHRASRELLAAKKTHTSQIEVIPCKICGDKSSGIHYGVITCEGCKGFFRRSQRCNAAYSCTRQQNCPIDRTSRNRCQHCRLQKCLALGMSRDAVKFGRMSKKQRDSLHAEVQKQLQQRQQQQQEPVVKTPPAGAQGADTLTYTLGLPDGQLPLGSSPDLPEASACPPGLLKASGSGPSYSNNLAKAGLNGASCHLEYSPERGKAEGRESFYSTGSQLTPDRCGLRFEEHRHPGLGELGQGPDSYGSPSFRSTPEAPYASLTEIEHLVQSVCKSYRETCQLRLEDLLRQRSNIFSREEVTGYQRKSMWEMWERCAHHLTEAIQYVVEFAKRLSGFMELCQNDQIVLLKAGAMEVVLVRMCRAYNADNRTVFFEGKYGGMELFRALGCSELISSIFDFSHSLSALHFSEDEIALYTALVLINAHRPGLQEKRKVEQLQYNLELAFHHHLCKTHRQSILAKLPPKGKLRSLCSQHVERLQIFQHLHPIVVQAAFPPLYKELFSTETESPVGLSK
Nuclear receptor subfamily 1 group I member 2 (Rattus norvegicus), sequence (Q9R1A7 whole entry, looked up): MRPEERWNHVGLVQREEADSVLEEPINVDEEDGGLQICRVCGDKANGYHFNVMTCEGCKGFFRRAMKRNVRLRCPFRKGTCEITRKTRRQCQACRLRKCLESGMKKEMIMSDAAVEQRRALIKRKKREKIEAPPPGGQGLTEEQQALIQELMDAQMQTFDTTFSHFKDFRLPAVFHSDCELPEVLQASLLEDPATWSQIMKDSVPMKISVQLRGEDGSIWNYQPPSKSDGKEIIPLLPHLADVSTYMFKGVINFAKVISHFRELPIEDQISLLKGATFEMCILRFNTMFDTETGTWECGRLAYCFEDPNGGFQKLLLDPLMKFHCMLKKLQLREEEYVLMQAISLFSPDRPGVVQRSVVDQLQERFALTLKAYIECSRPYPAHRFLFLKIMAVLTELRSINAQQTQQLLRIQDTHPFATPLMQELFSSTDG

COC(=O)c1ccccc1S(=O)(=O)NC(=O)Nc1nc(C)nc(OC)n1
36.9%: max response [3]
-10.3%: max response [8]
inactive: activation [1] -2.54% | outcome [2] | Potency [4] | Potency [5] | outcome [6] | Potency [7] | max response [9] 25.6% | activation [10] -1.13% | max response [11] 5.99% | Potency [12] | max response [13] 13.7% | max response [14] -8.23%

Cc1ccc(-c2c(Cl)nc(C#N)n2S(=O)(=O)N(C)C)cc1
inactive: activation [1] 4.98% | Potency [15] | outcome [6] | activation [10] 12.8% | max response [11] 15.7% | max response [17] -15.9%
active: Potency [16] 28.2 µM

Cc1cc([N+](=O)[O-])ccc1N
inactive: Potency [18] | activation [1] -0.935% | outcome [2]

CC(=O)OCc1ccc2c(c1)OCO2
active: Potency [19] 10 µM
inactive: Potency [18] | activation [1] -1.12%

CC(C)(C)C(=O)C1C(=O)c2ccccc2C1=O
inactive: activation [1] 1.07%
active: Potency [20] 21.1 µM

C[Si](Cn1cncn1)(c1ccc(F)cc1)c1ccc(F)cc1
inactive: activation [1] 2.34% | Potency [21] | Potency [5] | outcome [6] | Potency [7] | activation [16] -4.21% | activation [10] 6.54% | max response [11] -0.864% | Potency [12] | max response [13] -21.1% | Potency [22]

CCCCC(CC)COCCCN (stereo not drawn)
inactive: activation [1] -0.0297% | outcome [2]

Oc1ccc2ccccc2c1N=Nc1ccccc1
active: Potency [10] 14.1 µM
inactive: activation [1] 3.78%

c1ccc2c(c1)ccc1c3ccccc3ccc21
active: Potency [23] 4.33 µM | Potency [10] 11.2 µM
inactive: activation [1] -1.28% | outcome [2]
